# What was measured:
# Test in all cases: DAPPL (digital affinity profiling via proximity ligation, sequencing); 10 mM Tris-HCl pH 7.5, 50 mM NaCl, 1 mM DTT, 4% glycerol, room temperature, 30 min; GST-TFs on glutathione beads, 16-mer random dsDNA library, 0.1% formaldehyde crosslink after washing; high values mean tight binding
# FEV = target: T1, FEV (Homo sapiens, UniProt Q99581 1-238); conditions: protein: recombinant; tags: N-terminal GST; dsDNA, one strand shown
# T1 sequence: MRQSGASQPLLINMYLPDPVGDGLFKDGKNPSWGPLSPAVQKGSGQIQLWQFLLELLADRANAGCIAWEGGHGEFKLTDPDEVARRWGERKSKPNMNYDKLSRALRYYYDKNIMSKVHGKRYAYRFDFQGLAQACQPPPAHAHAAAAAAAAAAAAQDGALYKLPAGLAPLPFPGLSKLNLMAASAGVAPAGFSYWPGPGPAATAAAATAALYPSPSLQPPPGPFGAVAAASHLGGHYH
# In short: (§1)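 Binding signal is each hexamer's read frequency for a factor divided by its frequency in the tag-only sample. The factors were GST-fused human transcription factors from yeast, captured on glutathione beads, DNA-barcoded and pooled with that sample. Pools were incubated with 200 nmole of a random double-stranded 16-mer DNA library in Tris/NaCl/DTT/glycerol buffer at room temperature for 30 min, then washed, crosslinked with 0.1% formaldehyde, proximity-ligated with BsaI/T4 ligase (1 h, 37 °C), PCR-amplified and sequenced on an Illumina NextSeq500.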
# ETV5 = ETV5 (Homo sapiens, UniProt P41161 1-510); conditions: protein: recombinant; tags: N-terminal GST; dsDNA, one strand shown
# Chain of ETV5 (P41161 whole entry): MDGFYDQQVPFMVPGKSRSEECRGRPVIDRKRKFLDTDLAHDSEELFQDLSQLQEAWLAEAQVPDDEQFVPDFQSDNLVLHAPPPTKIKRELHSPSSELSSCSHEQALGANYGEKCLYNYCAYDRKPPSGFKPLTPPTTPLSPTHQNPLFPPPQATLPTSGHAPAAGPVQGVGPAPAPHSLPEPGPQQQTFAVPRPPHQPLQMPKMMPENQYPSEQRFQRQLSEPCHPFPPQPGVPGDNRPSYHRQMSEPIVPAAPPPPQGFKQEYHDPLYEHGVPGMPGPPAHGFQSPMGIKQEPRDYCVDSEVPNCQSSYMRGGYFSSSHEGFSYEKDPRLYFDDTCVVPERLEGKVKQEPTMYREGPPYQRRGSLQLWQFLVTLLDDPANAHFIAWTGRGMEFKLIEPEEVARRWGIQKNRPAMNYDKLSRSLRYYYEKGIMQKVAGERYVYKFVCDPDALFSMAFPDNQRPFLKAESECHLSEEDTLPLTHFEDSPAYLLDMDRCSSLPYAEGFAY
# In short: as §1
# HSF1 = HSF1 (Homo sapiens, UniProt Q00613 1-529); conditions: protein: recombinant; tags: N-terminal GST; chain copies: 3; dsDNA, one strand shown
# Chain of HSF1 (Q00613 whole entry): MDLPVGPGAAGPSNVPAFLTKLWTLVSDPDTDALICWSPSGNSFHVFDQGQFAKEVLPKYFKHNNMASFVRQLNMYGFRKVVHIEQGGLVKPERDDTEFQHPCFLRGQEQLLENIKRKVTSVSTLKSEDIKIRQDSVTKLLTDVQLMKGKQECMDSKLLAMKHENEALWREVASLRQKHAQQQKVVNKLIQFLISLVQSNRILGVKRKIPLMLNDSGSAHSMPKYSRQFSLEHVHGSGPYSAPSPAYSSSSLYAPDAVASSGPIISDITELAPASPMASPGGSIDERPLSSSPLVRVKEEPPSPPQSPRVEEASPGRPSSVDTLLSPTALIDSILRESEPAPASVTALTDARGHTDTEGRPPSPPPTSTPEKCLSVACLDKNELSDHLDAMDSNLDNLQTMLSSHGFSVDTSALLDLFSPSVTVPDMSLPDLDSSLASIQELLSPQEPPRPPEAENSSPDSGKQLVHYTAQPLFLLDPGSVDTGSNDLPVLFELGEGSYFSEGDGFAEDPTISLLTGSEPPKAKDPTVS
# In short: as §1
# SPIC = target: T2, SPIC (Homo sapiens, UniProt Q8N5J4 1-248); conditions: protein: recombinant; tags: N-terminal GST; dsDNA, one strand shown
# T2 sequence: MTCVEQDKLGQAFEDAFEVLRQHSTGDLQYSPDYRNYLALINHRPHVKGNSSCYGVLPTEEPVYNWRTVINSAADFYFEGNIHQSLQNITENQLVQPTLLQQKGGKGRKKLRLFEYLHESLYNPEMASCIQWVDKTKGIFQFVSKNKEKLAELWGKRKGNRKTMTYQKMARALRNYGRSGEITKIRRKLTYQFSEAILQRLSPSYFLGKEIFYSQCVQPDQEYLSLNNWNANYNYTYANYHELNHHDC
# In short: as §1
# ELF4 = ELF4 (Homo sapiens, UniProt Q99607 1-663); conditions: protein: recombinant; tags: N-terminal GST; dsDNA, one strand shown
# Chain of ELF4 (Q99607 whole entry): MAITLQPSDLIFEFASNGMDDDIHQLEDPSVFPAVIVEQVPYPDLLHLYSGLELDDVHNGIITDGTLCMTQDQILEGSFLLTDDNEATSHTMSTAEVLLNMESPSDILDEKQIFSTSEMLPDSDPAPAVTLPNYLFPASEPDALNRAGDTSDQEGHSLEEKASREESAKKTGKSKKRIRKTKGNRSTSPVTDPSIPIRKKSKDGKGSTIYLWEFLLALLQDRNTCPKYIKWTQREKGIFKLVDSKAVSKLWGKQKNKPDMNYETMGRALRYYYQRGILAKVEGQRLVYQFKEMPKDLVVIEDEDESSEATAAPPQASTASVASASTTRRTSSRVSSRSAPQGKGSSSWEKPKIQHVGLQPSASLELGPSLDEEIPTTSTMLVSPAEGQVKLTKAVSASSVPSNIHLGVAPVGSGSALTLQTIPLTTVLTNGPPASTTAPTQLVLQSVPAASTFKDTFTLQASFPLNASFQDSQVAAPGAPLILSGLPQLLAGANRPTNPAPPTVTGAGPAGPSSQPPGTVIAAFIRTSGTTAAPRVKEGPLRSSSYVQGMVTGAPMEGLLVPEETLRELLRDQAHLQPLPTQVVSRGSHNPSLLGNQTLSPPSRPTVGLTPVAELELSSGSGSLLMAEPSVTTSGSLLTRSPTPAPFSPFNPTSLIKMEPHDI
# In short: as §1
# ELK4 = target: T3, ELK4 (Homo sapiens, UniProt P28324-2 1-405); conditions: protein: recombinant; tags: N-terminal GST; dsDNA, one strand shown
# T3 sequence: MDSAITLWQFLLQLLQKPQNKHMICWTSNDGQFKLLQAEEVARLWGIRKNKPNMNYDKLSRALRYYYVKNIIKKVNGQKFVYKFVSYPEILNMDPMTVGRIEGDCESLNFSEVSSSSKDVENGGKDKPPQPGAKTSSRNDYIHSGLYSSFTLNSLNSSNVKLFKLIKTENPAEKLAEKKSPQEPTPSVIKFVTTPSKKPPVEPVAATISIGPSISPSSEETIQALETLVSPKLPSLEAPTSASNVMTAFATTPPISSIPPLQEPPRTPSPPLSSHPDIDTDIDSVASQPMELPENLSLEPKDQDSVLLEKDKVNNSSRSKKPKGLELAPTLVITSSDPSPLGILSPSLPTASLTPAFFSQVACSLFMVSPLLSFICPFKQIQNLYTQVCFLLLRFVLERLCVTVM
# In short: as §1
# ETV2 = target: T4, ETV2 (Homo sapiens, UniProt O00321 1-342); conditions: protein: recombinant; tags: N-terminal GST; dsDNA, one strand shown
# T4 sequence: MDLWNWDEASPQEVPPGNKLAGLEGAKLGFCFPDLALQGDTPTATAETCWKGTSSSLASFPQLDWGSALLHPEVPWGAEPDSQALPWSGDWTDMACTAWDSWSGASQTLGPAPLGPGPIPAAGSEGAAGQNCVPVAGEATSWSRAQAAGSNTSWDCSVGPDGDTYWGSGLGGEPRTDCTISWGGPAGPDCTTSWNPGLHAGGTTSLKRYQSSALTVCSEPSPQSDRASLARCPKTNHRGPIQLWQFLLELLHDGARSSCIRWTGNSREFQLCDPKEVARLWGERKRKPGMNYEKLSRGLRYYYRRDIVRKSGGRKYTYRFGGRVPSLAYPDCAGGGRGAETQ
# In short: as §1
# ELF3 = target: T5, ELF3 (Homo sapiens, UniProt P78545 1-371); conditions: protein: recombinant; tags: N-terminal GST; dsDNA, one strand shown
# T5 sequence: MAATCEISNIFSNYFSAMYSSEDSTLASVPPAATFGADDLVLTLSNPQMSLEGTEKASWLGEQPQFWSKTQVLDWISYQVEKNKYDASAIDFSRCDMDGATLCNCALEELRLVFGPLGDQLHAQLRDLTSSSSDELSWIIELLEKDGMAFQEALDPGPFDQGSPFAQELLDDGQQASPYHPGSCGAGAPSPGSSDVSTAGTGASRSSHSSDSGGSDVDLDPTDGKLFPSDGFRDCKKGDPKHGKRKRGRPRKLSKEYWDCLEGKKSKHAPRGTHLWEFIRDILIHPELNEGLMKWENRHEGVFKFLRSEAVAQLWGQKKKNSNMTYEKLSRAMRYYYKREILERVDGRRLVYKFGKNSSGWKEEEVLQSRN
# In short: as §1
# CRX = CRX (Homo sapiens, UniProt O43186 1-299); conditions: protein: recombinant; tags: N-terminal GST; dsDNA, one strand shown
# Chain of CRX (O43186 whole entry): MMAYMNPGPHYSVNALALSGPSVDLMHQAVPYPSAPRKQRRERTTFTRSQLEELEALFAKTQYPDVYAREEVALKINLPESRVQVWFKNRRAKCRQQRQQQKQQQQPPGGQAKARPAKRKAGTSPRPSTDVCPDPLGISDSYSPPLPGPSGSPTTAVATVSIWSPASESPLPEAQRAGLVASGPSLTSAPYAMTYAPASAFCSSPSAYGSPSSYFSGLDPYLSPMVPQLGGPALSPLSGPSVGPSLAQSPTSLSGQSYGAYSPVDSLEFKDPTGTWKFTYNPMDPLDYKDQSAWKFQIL
# In short: as §1
# ETV1 = ETV1 (Homo sapiens, UniProt P50549 1-477); conditions: protein: recombinant; tags: N-terminal GST; dsDNA, one strand shown
# Chain of ETV1 (P50549 whole entry): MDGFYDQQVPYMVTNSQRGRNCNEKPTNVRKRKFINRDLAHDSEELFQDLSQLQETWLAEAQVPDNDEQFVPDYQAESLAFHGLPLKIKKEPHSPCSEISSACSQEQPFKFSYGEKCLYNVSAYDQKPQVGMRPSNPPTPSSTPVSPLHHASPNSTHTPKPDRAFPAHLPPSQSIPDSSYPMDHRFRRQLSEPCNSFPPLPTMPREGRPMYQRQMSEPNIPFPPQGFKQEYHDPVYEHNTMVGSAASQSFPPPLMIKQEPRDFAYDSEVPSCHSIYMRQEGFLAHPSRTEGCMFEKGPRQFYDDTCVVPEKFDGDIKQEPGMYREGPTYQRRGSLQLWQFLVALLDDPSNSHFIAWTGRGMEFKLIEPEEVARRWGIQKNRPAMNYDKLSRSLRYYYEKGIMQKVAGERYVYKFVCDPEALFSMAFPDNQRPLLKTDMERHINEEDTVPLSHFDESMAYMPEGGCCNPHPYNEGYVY
# In short: as §1
# ERF = target: T6, ERF (Homo sapiens, UniProt P50548 1-548); conditions: protein: recombinant; tags: N-terminal GST; dsDNA, one strand shown
# T6 sequence: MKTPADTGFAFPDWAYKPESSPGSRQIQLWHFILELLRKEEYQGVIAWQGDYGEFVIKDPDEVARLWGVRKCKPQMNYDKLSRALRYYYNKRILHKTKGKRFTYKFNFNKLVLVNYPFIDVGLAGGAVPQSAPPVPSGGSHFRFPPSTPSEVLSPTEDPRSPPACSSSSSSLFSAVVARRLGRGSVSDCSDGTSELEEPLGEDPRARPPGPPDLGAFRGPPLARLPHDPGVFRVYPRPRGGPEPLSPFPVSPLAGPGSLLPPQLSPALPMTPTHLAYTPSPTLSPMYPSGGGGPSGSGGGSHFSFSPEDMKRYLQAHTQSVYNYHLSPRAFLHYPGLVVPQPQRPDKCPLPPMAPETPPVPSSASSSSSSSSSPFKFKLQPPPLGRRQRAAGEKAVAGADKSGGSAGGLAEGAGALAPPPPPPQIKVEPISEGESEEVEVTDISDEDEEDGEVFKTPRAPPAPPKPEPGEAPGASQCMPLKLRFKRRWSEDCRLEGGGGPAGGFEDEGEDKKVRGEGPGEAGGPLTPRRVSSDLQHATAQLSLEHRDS
# In short: as §1
# ETV3L = target: T7, ETV3L (Homo sapiens, UniProt Q6ZN32 1-361); conditions: protein: recombinant; tags: N-terminal GST; dsDNA, one strand shown
# T7 sequence: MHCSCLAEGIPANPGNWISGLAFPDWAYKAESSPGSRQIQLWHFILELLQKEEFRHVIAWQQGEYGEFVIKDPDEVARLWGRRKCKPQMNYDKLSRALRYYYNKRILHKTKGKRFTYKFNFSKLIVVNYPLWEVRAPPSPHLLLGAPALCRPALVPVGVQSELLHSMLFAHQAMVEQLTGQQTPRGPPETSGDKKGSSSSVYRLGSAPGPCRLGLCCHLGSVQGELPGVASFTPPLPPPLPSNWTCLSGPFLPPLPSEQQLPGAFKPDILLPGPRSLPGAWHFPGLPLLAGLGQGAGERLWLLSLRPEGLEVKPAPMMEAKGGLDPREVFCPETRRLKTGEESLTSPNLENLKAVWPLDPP
# In short: as §1
# ETS2 = target: T8, ETS2 (Homo sapiens, UniProt P15036 1-469); conditions: protein: recombinant; tags: N-terminal GST; dsDNA, one strand shown
# T8 sequence: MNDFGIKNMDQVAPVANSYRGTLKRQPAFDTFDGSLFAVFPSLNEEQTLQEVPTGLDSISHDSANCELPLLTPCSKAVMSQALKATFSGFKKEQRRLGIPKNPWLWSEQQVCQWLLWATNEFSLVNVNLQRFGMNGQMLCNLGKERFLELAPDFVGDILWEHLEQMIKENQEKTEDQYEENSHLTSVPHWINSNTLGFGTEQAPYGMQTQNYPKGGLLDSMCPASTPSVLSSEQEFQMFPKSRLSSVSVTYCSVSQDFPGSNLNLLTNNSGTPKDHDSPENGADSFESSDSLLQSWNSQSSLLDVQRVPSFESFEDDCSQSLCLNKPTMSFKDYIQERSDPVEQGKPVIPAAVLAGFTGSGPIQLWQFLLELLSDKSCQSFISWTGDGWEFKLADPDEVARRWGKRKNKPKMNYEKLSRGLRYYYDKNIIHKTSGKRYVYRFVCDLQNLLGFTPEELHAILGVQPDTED
# In short: as §1
# SPDEF = target: T9, SPDEF (Homo sapiens, UniProt O95238 1-335); conditions: protein: recombinant; tags: N-terminal GST; dsDNA, one strand shown
# T9 sequence: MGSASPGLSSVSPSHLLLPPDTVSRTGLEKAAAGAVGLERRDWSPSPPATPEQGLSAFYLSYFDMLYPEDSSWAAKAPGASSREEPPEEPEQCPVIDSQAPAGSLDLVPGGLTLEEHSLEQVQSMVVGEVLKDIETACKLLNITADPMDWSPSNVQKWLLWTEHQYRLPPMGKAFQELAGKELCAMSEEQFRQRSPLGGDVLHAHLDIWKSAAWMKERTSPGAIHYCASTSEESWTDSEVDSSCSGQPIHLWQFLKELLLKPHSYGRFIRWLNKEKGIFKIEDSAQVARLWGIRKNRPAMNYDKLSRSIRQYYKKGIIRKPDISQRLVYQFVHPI
# In short: as §1
# ETV7 = target: T10, ETV7 (Homo sapiens, UniProt Q9Y603 1-341); conditions: protein: recombinant; tags: N-terminal GST; dsDNA, one strand shown
# T10 sequence: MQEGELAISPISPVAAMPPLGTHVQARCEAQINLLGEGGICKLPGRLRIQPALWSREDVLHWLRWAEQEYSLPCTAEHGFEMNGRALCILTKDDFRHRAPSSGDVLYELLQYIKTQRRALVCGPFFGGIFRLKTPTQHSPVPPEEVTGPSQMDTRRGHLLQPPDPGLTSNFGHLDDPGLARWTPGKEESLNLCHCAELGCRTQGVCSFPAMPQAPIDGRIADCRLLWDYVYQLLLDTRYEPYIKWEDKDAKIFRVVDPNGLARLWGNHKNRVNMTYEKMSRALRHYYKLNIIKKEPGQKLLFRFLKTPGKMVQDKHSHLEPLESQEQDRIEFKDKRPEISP
# In short: as §1
# ELF5 = target: T11, ELF5 (Homo sapiens, UniProt Q9UKW6-2 1-255); conditions: protein: recombinant; tags: N-terminal GST; dsDNA, one strand shown
# T11 sequence: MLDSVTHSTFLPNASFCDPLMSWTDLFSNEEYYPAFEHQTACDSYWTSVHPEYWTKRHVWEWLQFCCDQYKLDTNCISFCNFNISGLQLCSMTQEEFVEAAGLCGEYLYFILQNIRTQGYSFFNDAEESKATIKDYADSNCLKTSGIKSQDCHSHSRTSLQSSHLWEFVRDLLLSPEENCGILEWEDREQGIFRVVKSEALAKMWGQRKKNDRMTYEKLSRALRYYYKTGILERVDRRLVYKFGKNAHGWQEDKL
# In short: as §1
# ETV3 = target: T12, ETV3 (Homo sapiens, UniProt P41162-2 1-143); conditions: protein: recombinant; tags: N-terminal GST; dsDNA, one strand shown
# T12 sequence: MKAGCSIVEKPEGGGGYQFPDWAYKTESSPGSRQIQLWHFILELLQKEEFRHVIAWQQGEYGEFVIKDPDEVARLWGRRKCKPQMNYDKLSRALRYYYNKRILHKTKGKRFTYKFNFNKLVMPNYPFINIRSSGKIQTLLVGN
# In short: as §1
# ETV6 = ETV6 (Homo sapiens, UniProt P41212 1-452); conditions: protein: recombinant; tags: N-terminal GST; dsDNA, one strand shown
# Chain of ETV6 (P41212 whole entry): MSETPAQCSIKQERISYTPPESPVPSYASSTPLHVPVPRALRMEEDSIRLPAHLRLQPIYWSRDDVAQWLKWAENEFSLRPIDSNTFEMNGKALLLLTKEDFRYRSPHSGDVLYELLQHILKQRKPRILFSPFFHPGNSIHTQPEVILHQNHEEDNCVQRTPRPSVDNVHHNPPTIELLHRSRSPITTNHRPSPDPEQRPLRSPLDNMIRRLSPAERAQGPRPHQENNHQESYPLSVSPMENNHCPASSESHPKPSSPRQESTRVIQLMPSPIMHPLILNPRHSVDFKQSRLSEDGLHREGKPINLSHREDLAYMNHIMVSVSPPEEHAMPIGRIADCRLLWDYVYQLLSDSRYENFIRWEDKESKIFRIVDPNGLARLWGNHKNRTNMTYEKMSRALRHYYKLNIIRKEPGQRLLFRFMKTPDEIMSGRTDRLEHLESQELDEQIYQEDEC
# In short: as §1
sequence,measurement,setting,value
ATGGCT,binding signal,FEV,"1.33 fold enrichment (6-mer frequency, TF over GST control)"
same,binding signal,ETV5,"1.29 fold enrichment (6-mer frequency, TF over GST control)"
same,binding signal,HSF1,"1.32 fold enrichment (6-mer frequency, TF over GST control)"
same,binding signal,SPIC,"1.42 fold enrichment (6-mer frequency, TF over GST control)"
same,binding signal,ELF4,"1.32 fold enrichment (6-mer frequency, TF over GST control)"
same,binding signal,ELK4,"1.34 fold enrichment (6-mer frequency, TF over GST control)"
same,binding signal,ETV2,"1.41 fold enrichment (6-mer frequency, TF over GST control)"
same,binding signal,ELF3,"1.33 fold enrichment (6-mer frequency, TF over GST control)"
same,binding signal,CRX,"1.48 fold enrichment (6-mer frequency, TF over GST control)"
same,binding signal,ETV1,"1.29 fold enrichment (6-mer frequency, TF over GST control)"
same,binding signal,ERF,"1.27 fold enrichment (6-mer frequency, TF over GST control)"
same,binding signal,ETV3L,"1.37 fold enrichment (6-mer frequency, TF over GST control)"
same,binding signal,ETS2,"1.32 fold enrichment (6-mer frequency, TF over GST control)"
same,binding signal,SPDEF,"1.23 fold enrichment (6-mer frequency, TF over GST control)"
same,binding signal,ETV7,"1.34 fold enrichment (6-mer frequency, TF over GST control)"
same,binding signal,ELF5,"1.25 fold enrichment (6-mer frequency, TF over GST control)"
same,binding signal,ETV3,"1.33 fold enrichment (6-mer frequency, TF over GST control)"
same,binding signal,ETV6,"1.38 fold enrichment (6-mer frequency, TF over GST control)"
